# Measurements from PubChem BioAssay (EPA / NIEHS).
# The source made the active and inactive calls. Rule for the calls: active = hit-call score of the fitted dose curve at least 0.9, where 1 is the maximum; inactive = score below 0.9.
# Read-out: Vascular cell adhesion molecule 1 (VCAM1), VCAM1 (gene 7412)
# Assay: BSK_IMphg_VCAM1: BioMAP Diversity Plus: IMphg Assay for Vascular cell adhesion molecule 1 (VCAM1) Biomarker Activity (AID 2284286)
# Conditions: primary human endothelial cells with macrophages
# Method: BSK_IMphg is a cell-based, multiplexed-readout assay that uses venular endothelial cells and macrophages, a human vascular primary cell, with measurements taken at 24 hours after chemical dosing in a microplate: 96-well plate.BSK_IMphg_VCAM1 is an assay component measured in the BSK_IMphg assay. It measures VCAM-1 antibody related to regulation of gene expression using ELISA technology.Data from the assay component BSK_IMphg_VCAM1 was analyzed at the endpoint, BSK_IMphg_VCAM1, in the positive analysis fitting direction relative to DMSO as the negative control and baseline of activity. Using a type of binding reporter, gain or loss-of-signal activity can be used to understand protein changes. To generalize the intended target to other relatable targets, this assay endpoint is annotated to the 'cell adhesion molecules' intended target family, where the subfamily is 'Immunoglobulin CAM'.
# The levels of cell surface (or secreted, indicated by the prefix "s") biomarker endpoints were measured by ELISA. Overt cytotoxicity to cells in confluent adherent cultures (all systems other than the BT system) was assessed by measuring total protein levels using sulforhodamine B (SRB) staining in parallel cultures at the time of biomarker measurements, indicated as SRB endpoints. For proliferation assays for adherent cell types, individual cell types are cultured at sub-confluence and relative cell numbers quantified by SRB staining at time points optimized for each system (48 h: 3C and CASM3C systems; 72 h: BT and HDF3CGF systems; 96 h: SAg system). SRB was performed by staining cells with 0.1% SRB after fixation with 10% TCA and reading wells at 560 nm.Viability and proliferation of PBMC (T cells) was quantified by Alamar Blue reduction for the SAg and BT systems. For PBMC viability (referred to as PBMC Cytotoxicity within the assay endpoint names), cells were plated (75,000/well in a 96-well plate) and then chemical samples added for 1 h before addition of activators, SEB and TSST-1 (20 ng/mL final concentration each). Cells were incubated for 90 h. Then, Alamar Blue (20 uL/well) (Invitrogen, Cat DAL1100) was added for 6 h, and the plates were read with a fluorescence microplate reader at 546/580 nm (excitation/emission). For PBMC proliferation, cells were plated and activated as above but incubated for only 16 h prior to addition of Alamar Blue. Plates were read after 6 h.
row,SMILES,outcome
1,OCCC(F)(F)C(F)(F)C(F)(F)C(F)(F)F,inactive
2,FC(F)=C(F)C(F)(F)C(F)(F)C(F)(F)C(F)(F)C(F)(F)C(F)(F)F,inactive
3,NCC(F)(F)C(F)(F)C(F)(F)C(F)(F)F,inactive
4,OC(O)(C(F)C(O)(O)C(F)(F)F)C(F)(F)F,inactive
5,FC(F)(F)COC(OCC(F)(F)F)OCC(F)(F)F,inactive
6,FC(F)(F)C(F)(F)C(F)(F)C(F)(F)C(F)(F)C(F)(F)I,inactive
7,C[Si](C)(C)C(F)(F)C(F)(F)C(F)(F)F,inactive
8,FC(F)C(F)(F)COCC1CO1 (stereo not given),inactive
9,O=C(Cl)C(F)(F)C(F)(F)C(F)(F)C(=O)Cl,inactive
10,O=S(=O)(O)CCC(F)(F)C(F)(F)C(F)(F)C(F)(F)C(F)(F)C(F)(F)F,inactive
